Bioassay records as filed in PubChem BioAssay.
The entries come from a sample that favours hits as a whole.
TDP-43 rescue: TDP-43 toxicity inhibition in yeast. Potency, µM (doses to about 46.1 µM), actives largely listed as activators. yeast TDP-43 toxicity rescue, BacTiter-Glo growth, 24 h. 0.45% of 45,000 active; active = well fitted activation curve with a large enough effect; also: 0% is about no effect; nearly all actives have a fitted effect of over 55% in size
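TDP-43-expressing yeast, pregrown in raffinose, seeded at OD600 0.02 in galactose medium with compound for 24 hr at 30 deg C. Growth read by BacTiter-Glo luminescence, so rescue of toxicity appears as activation.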
* hit, by the source's call. Potency is read from the fitted curve at half-maximal effect.

For COCCn1c(-c2ccc(Cl)cc2Cl)nc2c(c(=O)c3ccccc3n2C)c1=O the results were TDP-43 rescue inactive.
Screening O=C(Cn1cnnn1)NCCc1ccc(Cl)cc1Cl returned TDP-43 rescue inactive.
`CSc1ccccc1C(=O)Nc1ccc2c(c1)CCC2` gave TDP-43 rescue inactive.
CCc1nnc(NC(=O)c2ccc(COc3ccccc3Cl)o2)s1 was read as TDP-43 rescue inactive.
For Cn1c(=O)c2c(ncn2CC(=O)OCC(=O)Nc2cc(Cl)ccc2C#N)n(C)c1=O the results were TDP-43 rescue inactive.
Screening O=C(O)Cc1coc2ccc3ccccc3c12 returned TDP-43 rescue 13µM*.
`COc1ccc(C(=O)NNC(=O)CSc2nnc(-c3cccnc3)n2C)cc1` gave TDP-43 rescue inactive.
